Results from PubChem BioAssay (NCATS).
Results filed as inconclusive are left out. Where a call stands in place of a potency, no number is given. Calls of active or inactive are those of the source. Calls follow the shape of the dose curve; as a rule, active = well fitted curve in the direction sought with a large enough effect; inconclusive = small, poorly fitted or top-dose-only effect, or another doubt; inactive = no such curve, though single readings can be large; an effect the other way counts as inactive or inconclusive.

Experiments:
AA1029 = experiment: qHTS profiling for inhibitors of Plasmodium falciparum proliferation (AID 504749); also: nearly all actives have a fitted effect of over 60% in size; also: potency is read from the fitted curve at half-maximal effect; settings: P. falciparum in erythrocytes, SYBR Green DNA, 72 h; series mostly up to 28.7 µM
Summary of the method: (§1)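 In a 72 h erythrocytic culture (37 C, humidified, 5% CO2) at 2.5% hematocrit and 0.3% starting parasitemia, compounds were tested; SYBR Green I in detergent lysis buffer stained parasite DNA overnight.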

CP256 = experiment: as above; settings: P. falciparum in erythrocytes, SYBR Green DNA, 72 h; series mostly up to 28.7 µM
Summary of the method: as §1

[1] = S16 Schwann cell viability assay (CellTiter-Glo assay) (AID 624031);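 also: cellular ATP luminescence as a viability measure; nearly all actives have a fitted effect of over 70% in size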
Summary of the method: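 Untransfected S16 rat Schwann cells; compound 24 h, 37 °C/5% CO2; CellTiter-Glo ATP luminescence. % activity vs no-cell wells and DMSO controls (0%); concentration-effect curves classed by r2, response magnitude, activity.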

AS120 = experiment: qHTS profiling for inhibitors of Plasmodium falciparum proliferation (AID 504749); also: nearly all actives have a fitted effect of over 60% in size; also: potency is read from the fitted curve at half-maximal effect; settings: P. falciparum in erythrocytes, SYBR Green DNA, 72 h; series mostly up to 28.7 µM
Summary of the method: as §1

ATS189 = experiment: as above; settings: P. falciparum in erythrocytes, SYBR Green DNA, 72 h; series mostly up to 28.7 µM
Summary of the method: as §1

CP185 = experiment: as above; settings: P. falciparum in erythrocytes, SYBR Green DNA, 72 h; series mostly up to 28.7 µM
Summary of the method: as §1

CP194 = experiment: as above; settings: P. falciparum in erythrocytes, SYBR Green DNA, 72 h; series mostly up to 28.7 µM
Summary of the method: as §1

CP203 = experiment: as above; settings: P. falciparum in erythrocytes, SYBR Green DNA, 72 h; series mostly up to 28.7 µM
Summary of the method: as §1

CP215 = experiment: as above; settings: P. falciparum in erythrocytes, SYBR Green DNA, 72 h; series mostly up to 28.7 µM
Summary of the method: as §1

CP237 = experiment: as above; settings: P. falciparum in erythrocytes, SYBR Green DNA, 72 h; series mostly up to 28.7 µM
Summary of the method: as §1

CP252 = experiment: as above; settings: P. falciparum in erythrocytes, SYBR Green DNA, 72 h; series mostly up to 28.7 µM
Summary of the method: as §1

CP265 = experiment: as above; settings: P. falciparum in erythrocytes, SYBR Green DNA, 72 h; series mostly up to 28.7 µM
Summary of the method: as §1

CP266 = experiment: as above; settings: P. falciparum in erythrocytes, SYBR Green DNA, 72 h; series mostly up to 28.7 µM
Summary of the method: as §1

CP268 = experiment: as above; settings: P. falciparum in erythrocytes, SYBR Green DNA, 72 h; series mostly up to 28.7 µM
Summary of the method: as §1

CP297 = experiment: as above; settings: P. falciparum in erythrocytes, SYBR Green DNA, 72 h; series mostly up to 28.7 µM
Summary of the method: as §1

CP305 = experiment: as above; settings: P. falciparum in erythrocytes, SYBR Green DNA, 72 h; series mostly up to 28.7 µM
Summary of the method: as §1

ECU = experiment: as above; settings: P. falciparum in erythrocytes, SYBR Green DNA, 72 h; series mostly up to 28.7 µM
Summary of the method: as §1

HB3 = experiment: as above; settings: P. falciparum in erythrocytes, SYBR Green DNA, 72 h; series mostly up to 28.7 µM
Summary of the method: as §1

PC15 = experiment: as above; settings: P. falciparum in erythrocytes, SYBR Green DNA, 72 h; series mostly up to 28.7 µM
Summary of the method: as §1

TAB109 = experiment: as above; settings: P. falciparum in erythrocytes, SYBR Green DNA, 72 h; series mostly up to 28.7 µM
Summary of the method: as §1

Row | SMILES | Potency (AA1029) | Potency (CP256) | Potency [1] | Potency (AS120) | Potency (ATS189) | Potency (CP185) | Potency (CP194) | Potency (CP203) | Potency (CP215) | Potency (CP237) | Potency (CP252) | Potency (CP265) | Potency (CP266) | Potency (CP268) | Potency (CP297) | Potency (CP305) | Potency (ECU) | Potency (HB3) | Potency (PC15) | Potency (TAB109)
1 | Cc1cc(O)c2c(c1)OC1(C)CCC3C(C)(C)CCCC34COC2C14 (stereo not drawn) | 10 µM (active) | inactive |  |  |  |  |  |  |  |  |  |  |  |  |  |  |  |  |  | 
2 | CC1=C(c2ccc(NN=C(C#N)C#N)cc2)NNC(=O)C1 | inactive | inactive | inactive | inactive | inactive | inactive | inactive | inactive | inactive | inactive | inactive | inactive | inactive | inactive | inactive | inactive | inactive | inactive | inactive | inactive
3 | CC1OC(OC2C(O)CC(OC3C(O)CC(OC4CCC5(C)C(CCC6C5CCC5(C)C(C7=CC(=O)OC7)CCC65O)C4)OC3C)OC2C)CC(O)C1O (stereo not drawn) | inactive | inactive | inactive | inactive | inactive | inactive |  | inactive | inactive |  | inactive | inactive | inactive | inactive | inactive | inactive | inactive |  |  | inactive
4 | C/C(=C(/CCOC(=O)C(C)C)SS/C(CCOC(=O)C(C)C)=C(\C)N(C=O)Cc1cnc(C)nc1N)N(C=O)Cc1cnc(C)nc1N | inactive | inactive |  | inactive | inactive | inactive | inactive | inactive | inactive | inactive | inactive | inactive | inactive | inactive | inactive | inactive | inactive | inactive | inactive | inactive
5 | CCC1OC(=O)C[C@H](O)C(C)[C@@H](O[C@@H]2OC(C)C(O)C(N(C)C)C2O)C(CCN2CC(C)CC(C)C2)CC(C)C(=O)/C=C/C(C)=C\[C@@H]1COC1OC(C)C(O)C(OC)C1OC (stereo partly drawn) |  | 8.91 µM (active) | inactive |  |  |  |  |  |  | 5.01 µM (active) |  |  |  |  |  |  |  | inactive | inactive | 4.47 µM (active)
6 | C#C[C@]1(O)CC[C@H]2[C@H]3[C@H](CC[C@@]21C)C1=C(CC(=O)CC1)C[C@@H]3C | inactive | inactive |  | inactive | inactive | inactive | inactive | inactive | inactive | inactive | inactive | inactive | inactive | inactive | inactive | inactive | inactive | inactive | inactive | inactive
7 | CC[C@H]1OC(=O)[C@H](C)C(=O)[C@H](C)[C@@H](OC2O[C@H](C)C[C@H](N(C)C)[C@@H]2O)[C@@](C)(OC)C[C@@H](C)C(=O)[C@@H](C)C2N(CCCCn3cnc(-c4cccnc4)c3)C(=O)O[C@@]21C (stereo partly drawn) |  | inactive | inactive |  |  | inactive | inactive | inactive | inactive |  | inactive | inactive | inactive | inactive |  | inactive | 10 µM (active) |  | inactive | 
8 | C[C@]12CCC(=O)C=C1[C@@H]1C[C@H]1[C@H]1[C@@H]3[C@@H]4C[C@H]4[C@@]4(CCC(=O)O4)[C@@]3(C)CC[C@@H]12 | inactive | inactive | inactive | inactive | inactive | inactive |  | inactive |  | inactive | inactive | inactive | inactive | inactive | inactive | inactive | inactive | inactive | inactive | inactive
9 | COC(=O)C1[C@@H](OC)C(OC(=O)COc2ccc(OC)cc2)C[C@@H]2CN3CCc4c([nH]c5cc(OC)ccc45)[C@H]3C[C@H]12 (stereo partly drawn) | 10 µM (active) |  | inactive | 11.2 µM (active) | 11.2 µM (active) |  |  | inactive | inactive |  |  |  | inactive |  | inactive |  |  | 12.6 µM (active) |  | 
10 | O=C(NC(CO)C(O)c1ccc([N+](=O)[O-])cc1)C(Cl)Cl (stereo not drawn) |  | 11.2 µM (active) | inactive |  |  |  | inactive | inactive |  |  |  |  |  |  |  |  | inactive |  | inactive | 
11 | O=C(O)c1ccccc1-c1c2ccc(=O)cc-2oc2cc(O)ccc12 |  |  | inactive |  |  |  |  | inactive | inactive |  |  |  | inactive |  |  |  |  |  |  | 
12 | CC1=C(/C=C/C(C)=C\C=C\C(C)=C\C=C\C=C(C)\C=C\C=C(C)\C=C\C2=C(C)C[C@@H](O)CC2(C)C)C(C)(C)C[C@H](O)C1 | 12.6 µM (active) | inactive | inactive | 12.6 µM (active) |  | inactive | inactive | inactive | inactive | 11.2 µM (active) |  | inactive |  | inactive |  | inactive | 14.1 µM (active) | 10 µM (active) |  | 
13 | C[C@@H]1CC2[C@@H]3C[C@H](F)C4=CC(=O)C(Cl)=C[C@]4(C)[C@@]3(F)[C@H](O)C[C@]2(C)[C@@]1(O)C(=O)CO (stereo partly drawn) |  | inactive | inactive |  | inactive |  | inactive |  | inactive |  |  | inactive | inactive | inactive | inactive | inactive |  | inactive | inactive | 
14 | CCN(CC)CCOCCOC(=O)C(CC)(CC)c1ccccc1 (tested in a mixture with another compound) |  | 5.62 µM (active) | inactive |  |  |  |  | 4.26 µM (active) |  |  |  | 1.12 µM (active) |  |  |  | 8.49 µM (active) | inactive |  |  | inactive
15 | C=C1CC[C@H](O)C/C1=C/C=C1\CCC[C@]2(C)[C@@H]([C@H](C)CC[C@@H](O)C(C)(C)O)CC[C@@H]12 |  |  | inactive | 10 µM (active) |  |  |  | inactive | inactive | 10 µM (active) |  |  | inactive | inactive |  | inactive | 10 µM (active) |  |  | 
16 | CCC1OC(=O)C[C@@H](O)[C@H](C)[C@@H](OC2OC(C)CC(N(C)C)C2O)[C@@H](CC=O)C[C@@H](C)C(=O)/C=C/[C@]2(C)OC2C1C (stereo partly drawn) |  | 2.24 µM (active) | inactive |  |  | 2 µM (active) |  |  |  | 5.01 µM (active) | 3.55 µM (active) |  |  |  | 2.13 µM (active) |  |  |  | inactive | 0.794 µM (active)
17 | C=C1N[C@]2(C(=O)COC(C)=O)[C@@H](C[C@H]3[C@@H]4CCC5=CC(=O)C=C[C@]5(C)[C@H]4[C@@H](O)C[C@@]32C)O1 |  | inactive | inactive |  |  |  |  |  |  | inactive | inactive | inactive | inactive |  | inactive |  | inactive | inactive | inactive | inactive
18 | Cc1cncc(C(=O)O)[n+]1[O-] |  |  | inactive |  |  |  | inactive |  | inactive | inactive |  |  |  | inactive | inactive | inactive |  | inactive | inactive | 
19 | CCC(=O)OC1C(N(C)C)CC(C)O[C@H]1O[C@H]1[C@H](C)[C@@H](O[C@H]2CC(OC)[C@@H](O)C(C)O2)[C@H](C)C(=O)O[C@@H](CC)[C@](C)(O)[C@@H](O)[C@H](C)C(=O)[C@@H](C)C[C@]1(C)O (stereo partly drawn) |  |  | inactive | inactive | inactive |  | inactive | inactive |  | inactive |  |  | inactive | inactive |  | inactive |  | inactive | inactive | 
20 | C=CCN1CC(C(=O)N(CCCN(C)C)C(=O)NCC)CC2c3cccc4[nH]cc(c34)CC21 (stereo not drawn) |  |  |  |  |  | inactive | inactive |  | inactive | 8.91 µM (active) |  | inactive | inactive | inactive | inactive | inactive |  | inactive |  | 
21 | C=C1CCC(O)C/C1=C/C=C1\CCC[C@]2(C)[C@@H]([C@H](C)/C=C/[C@H](C)C(C)C)CC[C@@H]12 (stereo partly drawn) | inactive |  | inactive |  |  |  | inactive | inactive | inactive | inactive |  |  | inactive | inactive | inactive | inactive |  |  |  | 
